# Test system: VDR:RXRa (NR concentration 270 nM, RXRa partner concentration 90 nM)
# Test: PBM binding z-score (relative to random genomic background probes); higher = stronger binding; sequences stand for … in GC…GCGATTGACAGCGTAGAATGAAGG
# Description: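 Protein-binding microarray (Agilent 4x180K custom design, double-stranded 60-nt probes: 5' GC cap, 34-nt variable region, 24-nt constant primer region; full probe sequence given). Purified or IVT nuclear receptor:RXRα heterodimers (3:1 NR:RXRα, mostly 270:90 nM) or homodimers were incubated for 1 h in PBS with 2% milk and no ligand, then detected with Alexa488 antibodies. Fluorescence from o1-orientation probes (~5 replicates averaged) was converted to z-scores against 500 random hg19 background probes. Variable regions are seed direct-repeat (DR0–DR5) sites, all their single-nucleotide variants and half-site ablations.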
row,Sequence,PBM binding z-score
1,TGTCAAAGTTCAAAGGTAACGGAAGTATCCACAC,5.14
2,GCTAGTTGGTCAGTAAAAGGTAACACACCGGTCG,0.0911
3,CGTTCAAGGTCAGAGAGGTCAGTGAATGCCGAGT,7.5
4,TTACCAAGGTGAGCTGAGGTCGTTTATCCAACTC,4.32
5,GCTCAGAGGACAAGGTCAGAGCTTTGTCCGTAGA,1.69
6,TCGAGTAGGTTAGTCGGGGCATTTAGCCAACATA,2.2
7,CGAACTAGGTCAGAAGAGGACAGTGAAGGATGAT,1.69
8,ACTTGCAGGCCAAGGGTCACTCAAGATTAGTCCG,3.05
9,ACTATTAGTAGAGACGAGGGCAACCGATAGGTTG,0.332
10,ATATGTAGGTTAAGGGTCATTCCGGTTGGTTCGC,5.11
11,ATATCTAGGTTACATCCGGGTCATTCAGGCTATG,4.23
12,TTACCAATGTGAAAGGTCGTTGATGCACGCCTTG,2.08
13,TGTTGTAGATCAATAGAGGTTAAGAAAGTGCGCT,1.92
14,TCATATAGGTAATACAGGTGAAACTCGGCATCTA,1.37
15,GCTAGTTGGTCAGTACAAGGTCACACACCGGTCG,3.24
16,AGAACGAGGGCACGCTGAGTTGATAGGAGAGTAG,2.04
17,CGAACTAGGTTATCCAGGACAGTGAATACATTGA,1.57
18,ATCTCTCGGTAAGACTCAGTTCAGTGAAGAACGC,0.848
19,ATCGAAAGGTCGAGGTGAGTCTAGAGAAAGGGAA,3.21
20,TCACATAGGTAAAGGTGAAAGTCGAACGATATGA,1.32

row,Sequence,PBM binding z-score
1,AGTCAAAGTTCACTAGGTAACGCAAGATTCAGCT,3.39
2,TCATATAGGTAAAGGTGATAGTCGAACGATATGA,0.559
3,GGAACGAGGGCATTCGTGTTGATAGCATGGCGAT,1.6
4,CGTCCAAGGTCAGCTGGTCAGTGAAAGCGACGTG,2.66
5,CAAACTAGGTCATGAGGTCAAAGTCCGCTTCCCG,6.08
6,CGTGCAAGGTCAGCAGGTCAGTGAAAGCGACGTG,4.25
7,TCTGCTAGGTCAGTTGGTCAGCTGACGAGCTGCC,-0.0967
8,CGTCAAAGTTCAATTAAGGTAACGTAAAGCACGC,3.98
9,TAGCCTAGGTAAGATCGGGCCAGTATACGCTATA,-0.645
10,CAAACTAGGTCACAGAAGTCAAAGTCCGTGCGTA,3.91
11,AGAATGAGGTTACCAAAGATCAGGGGAACGCTTG,1.49
12,TCTTGTAGATCAAAAGTTAAGAAAGCCGAAGCCT,0.386
13,AGTCAAAGTGCACTAGGTAACGTAAGATTCAGCT,0.166
14,CAAACTAGGTCAAGTGGTCAAAGTCCGCTTCCCG,2.52
15,CGTCCAAGGTCAAAGAGGTCAGTGAATGCCGAGT,7.77
16,AGTCAAAGTTCACTAGCTAACGTAAGATTCAGCT,3.66
17,CCTAGCAGGCCAACCTGGGTCACTCAAGGCTTGA,1.15
18,AGTATGAGGTTATACGTAGATCAGGGAAGAAAGT,1.34
19,TCTCGGAGGACACGAAGGTCACAGCTTTCCAGAG,4.05
20,CGTCCAAGGTCAGAGAGGTCTGTGAATGCCGAGT,4.72

# Source: the supplement of paper PMC6555819
